Source: PubChem
This excerpt belongs to a sample that is enriched for hits.
mHTT CaM bind: mutant huntingtin-calmodulin interaction inhibitors – biochemical, AlphaScreen, primary screen; inhibition, % at 15 µM; P42858; AID 1671202, 2021; 3.6% of 190,000 active; AlphaScreen His-mHTT/GST-CaM binding, luminescence
Pf apPOL inh: Pf-apPOL inhibitors, biochemical, fluorescence | 0.25% of 210,000 active | Recombinant Pf-apPOL, molecular beacon fluorescence, 1.5 h | Plasmodium falciparum apicoplast DNA polymerase (apPOL) | inhibition, % at 10 µM
Each line names hits and unclear results; the compound was inactive in the other large screens. Rule as the data show it: active = inhibition above about 50%; inactive = the rest.

CCN(CC)c1ccc(C2NN=C(Cc3ccccc3)S2)cc1 (stereo unspecified)	mHTT CaM bind 85
Cc1ccc(N=Cc2cc3c(cc2[N+](=O)[O-])OCO3)cc1I	mHTT CaM bind 55
COc1ccc(Nc2c([N+](=O)[O-])cc([N+](=O)[O-])c3cccnc23)cc1	none
Cc1[nH]c2ccccc2c1C(c1ccncc1)N1CCC(C)CC1 (stereo unspecified)	none
C/C(=N/Nc1nnc(C)c(=O)[nH]1)C(=O)O	mHTT CaM bind active (no result: Pf apPOL inh)
COc1cc(NCc2cc(OC)c(O)c([N+](=O)[O-])c2)cc(OC)c1	mHTT CaM bind 65
COc1ccc(OC)c(CN2CCc3nc(N4CCCC4)ncc3C2)c1	none
CCOc1ccc(C2=NC3(CCN(C)CC3)NC(c3cc(Cl)ccc3O)C2)cc1 (stereo unspecified)	none
O=C(Cn1ccc2ccccc21)N1CCN(CCn2cccn2)CC1	none
CNC(=O)N1CCc2[nH]cnc2C1c1ccccn1 (stereo unspecified)	mHTT CaM bind 93.7
O=C(CC1(O)C(=O)N(Cc2ccc(Cl)cc2)c2ccccc21)c1cccc([N+](=O)[O-])c1 (stereo unspecified)	mHTT CaM bind 93
COc1ccc(OC)c(S(=O)(=O)n2nnc3ccccc32)c1	mHTT CaM bind 100
COc1ccc(S(=O)(=O)N=C2C=C(Nc3ccccc3)C(=O)c3ccccc32)cc1	mHTT CaM bind 88
CC(C)Cn1cc2c3c(cccc31)CN(C(=O)c1ccncc1)CC2	mHTT CaM bind 55
Cc1ccc(Cn2c(CN3CCC(C(=O)NCc4ccco4)CC3)cc3ccccc32)cc1	none
O=C(CSc1nnc(COc2ccccc2)n1-c1ccccc1)NC1CCCCC1	none
Cc1ccc(N2COc3cc4c(cc3C2)OCO4)cc1Cl	none
Cc1ccc2c(c1)N(c1cccc(C(F)(F)F)c1)C=C(C#N)S2(=O)=O	none
CCCCN(CC)S(=O)(=O)c1ccc(C(=O)Nc2nnc(C)o2)cc1	none
O=C(c1ccc([N+](=O)[O-])cc1)N1N=C(C(F)(F)F)CC1(O)c1ccncc1 (stereo unspecified)	none
COc1cccc(OCCSc2nc3ccccc3s2)c1	mHTT CaM bind 96
CCOc1ccccc1C(=O)NC(NCCc1ccccc1)(C(F)(F)F)C(F)(F)F	none (no result: mHTT CaM bind)
CCCCOC(=O)C1C2C=CC3(CN(c4cccc(C)c4)C(=O)C13)O2 (stereo unspecified)	none
Cc1cc(-n2cc(I)c(=O)[nH]c2=O)nc(-c2ccccc2)n1	none
Nc1ccc2nc(Cc3nc4ccc(N)cc4[nH]3)[nH]c2c1	mHTT CaM bind 79.0
CCN(CC)Cc1c(O)ccc2c1OC(=Cc1ccc(C)cc1)C2=O	none
O=C(Nc1c(C(=O)N2CCCC2)cnn1-c1ccccc1Cl)c1ccccc1Cl	none
O=C(COc1nsnc1N1CCOCC1)Nc1ccc(Br)cc1	none
Cc1ccc(CNC(=O)c2cc(-c3ccc(Br)s3)nc3ccccc23)o1	mHTT CaM bind 96
Cc1ccsc1C(O)CNC(=O)CN1C(=O)CCC1=O (stereo unspecified)	none
COCCCNC(=O)C1CCN(Cc2cc3ccccc3n2Cc2ccccc2)CC1	mHTT CaM bind 93.0
CCOc1ccc(NC(=O)C2CC(=O)N(CCc3c[nH]c4ccc(Cl)cc34)C2)cc1 (stereo unspecified)	mHTT CaM bind 99
COc1cc(OC)c2c(-c3ccccc3)cc(=O)oc2c1C(CCN1CCN(c2ccccc2)CC1)c1ccc(N(C)C)cc1 (stereo unspecified)	mHTT CaM bind 68.8
Cc1cccc(NS(=O)(=O)c2ccc(C)c([N+](=O)[O-])c2)n1	none
COc1cc(CCC(C)=O)ccc1OC(=O)c1ccc(Cl)cc1Cl	none (no result: mHTT CaM bind)
CSc1ccc(C2C(C#N)=C(N)Oc3cc(C)n(CCCn4ccnc4)c(=O)c32)cc1 (stereo unspecified)	none
Cc1ccccc1Nc1nccc(C2CCCN(C(=O)COc3ccc(F)cc3)C2)n1 (stereo unspecified)	mHTT CaM bind 90
C#CCOc1ccc(C=C2C(=O)OC(c3ccccc3)OC2=O)cc1 (stereo unspecified)	none
Cc1ccc(C2C3CCCC=C3C(C#N)=C(N)C2(C#N)C#N)cc1 (stereo unspecified)	none
O=C1N/C(=C/c2ccc(N3CCCC3)cc2)C(=O)N1Cc1ccc([N+](=O)[O-])cc1	none
O=C(CN1C(=O)C(c2ccc(F)cc2)=NC12CCCC2)Nc1ccc(F)c(Cl)c1	mHTT CaM bind 100
CCOc1ccc(C(=O)Nc2cc(-c3cccnc3)no2)cc1	none
CC1CCc2cc(F)cc3c(O)c(C(=O)Nc4ncccc4O)c(=O)n1c23 (stereo unspecified)	none
